HSD17B inh: inhibitors of human HSD17B10 dehydrogenase. Q99714. recombinant HSD17B10, NADH fluorescence kinetic. Potency, µM (series often up to 57.1 µM), usual class: inhibitors. actives 7.6% (n = 75,000). AID 893;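 note: the protocol describes HADH2 (HSD17B10) and not the HSD17B4 of the title; nearly all actives have a fitted effect of over 70% in size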
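Enzyme plus compound, 15 min room temperature; substrate mix added (NAD+ 1 mM, beta-hydroxybutyryl-CoA 90 uM final); plates read kinetically for NADH fluorescence. HADH2 was His-tagged, E. coli-derived, 20 nM.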
CRE-bla Fsk: CRE-bla signaling modulation under forskolin stimulation | CHO CRE-bla reporter (cAMP response element driving beta-lactamase), forskolin EC10, beta-lactamase ratio | actives 2.5% (n = 71,000) | AID 662 | Potency, µM (titrated, usually from 38.2 µM), actives largely listed as activators; active = well fitted activation curve with a large enough effect in the signal ratio, with a control signal flat, not every such curve was filed as active; inconclusive = small, poorly fitted or top-dose-only effect, or effect the other way, or a change in a side signal; the % refers to the signal ratio
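Modulation of forskolin-driven signalling is measured in CHO cells carrying a CRE-controlled beta-lactamase reporter. Cells are stimulated with EC10 NKH 477 in the presence of titrated compound for 3 h at 37 °C, then loaded with CCF4 for 2 h at room temperature.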
HADH2 inhib: inhibitors of human HADH2 dehydrogenase. Q99714. recombinant HADH2, NADH fluorescence, beta-hydroxybutyryl-CoA. Potency, µM (titrated, usually from 57.1 µM), usual class: inhibitors. actives 3.4% (n = 73,000). AID 886; note: nearly all actives have a fitted effect of over 60% in size
Target sequence (Q99714 whole entry, looked up, one chain of several): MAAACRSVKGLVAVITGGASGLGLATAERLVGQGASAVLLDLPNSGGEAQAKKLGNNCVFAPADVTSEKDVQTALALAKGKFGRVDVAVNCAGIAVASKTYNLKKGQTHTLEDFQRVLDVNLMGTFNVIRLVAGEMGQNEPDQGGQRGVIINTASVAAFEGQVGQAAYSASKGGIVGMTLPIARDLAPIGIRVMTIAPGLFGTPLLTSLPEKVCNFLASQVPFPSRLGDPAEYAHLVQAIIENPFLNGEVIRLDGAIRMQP
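Read-out: 360 nm excitation, 450 nm emission, kinetic over 4 min. Conditions: His-tagged human HADH2 20 nM, pH 9.0 Tris with Tween-20, 1 mM NAD+, 90 uM beta-hydroxybutyryl-CoA.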
AID923: qHTS Assay for Allosteric/Competitive Inhibitors of Caspase-1: Spectroscopic Profiling in AFC Spectral Region. compound fluorescence, AFC spectral region (405/520 nm). Potency, µM (titrated, usually from 57.5 µM), usual class: activators. actives 1.1% (n = 75,000). AID 923, 2007
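Compound autofluorescence profiled at 405 nm ex/520 nm em during kinetic caspase 1 run (50 nM enzyme, 5 uM Ac-WEHD-AFC, HEPES pH 7.5, 10 mM DTT). Titration up to 57 uM; baseline from regression intercept, normalized to AFC standard curve.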
A350 autofl: A350 region autofluorescence. AID 590. Compound autofluorescence, 340/450 nm, Alexa 350 dye-equivalents; active compounds read high. actives 11% (n = 59,000). max dye-equivalent concentration, M; in the data active = max dye-equivalent concentration above about 10 nM; inconclusive = mostly about 1.1 nM to 9.6 nM
4-MU autofl: 4-MU region autofluorescence; compound autofluorescence, 340/450 nm, 4-MU equivalents; active compounds read high; max dye-equivalent concentration, M; actives 11% (n = 59,000); AID 589; in the data active = max dye-equivalent concentration above about 10 nM; inconclusive = mostly about 1.1 nM to 9.6 nM
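Compounds in 100 mM Tris, pH 8.0, sat 15 min at room temperature before fluorescence was read at 340 nm excitation/450 nm emission; a per-plate six-point 4-MU standard curve converted signals to dye-equivalent concentration at each compound concentration.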
Each line names hits and unclear results; the compound was inactive in the other large screens. A selection: hits, their analogues and other compounds. The true share with any hit is near 14%. Unless noted, calls come from the whole dose curve; as a rule, active = well fitted curve in the direction sought with a large enough effect; inconclusive = small, poorly fitted or top-dose-only effect, or another doubt; inactive = no such curve, though single readings can be large; an effect the other way counts as inactive or inconclusive.

CN1[C@@H]2CC[C@H]1CC(O)C2 (some centres not stated)	none
C[C@H](Br)CN(C[C@H](C)Br)c1ccc2c(c1)Cc1ccccc1-2	HSD17B inh 4µM, A350 autofl inconclusive, 4-MU autofl inconclusive
C=C(C)[C@H]1[C@H]2OC(=O)[C@@H]1[C@]1(O)C[C@H]3O[C@]34C(=O)O[C@H]2[C@@]14C	none
CC1(C)C(c2ccccc2)=NC(c2cccnc2)N1O (configuration not stated)	none (no result: A350 autofl, 4-MU autofl)
CCOc1cc(-c2nc3c(C)cccn3c2NCC2CCCO2)ccc1O (configuration not stated)	HSD17B inh 25µM, CRE-bla Fsk inconclusive, HADH2 inhib 20µM, A350 autofl 8.8e-07M, 4-MU autofl 5.3e-07M
Cn1c2ccccc2c2c(C(=O)N3CCC4(CC3)OCCO4)cn(C3CCCC3)c(=O)c21	HSD17B inh 25µM, CRE-bla Fsk inconclusive, HADH2 inhib inconclusive, A350 autofl 3.9e-07M, 4-MU autofl 4.4e-07M
CC(CO)NC(=O)C1C=C2c3cccc4[nH]cc(c34)C[C@H]2N(C)C1 (some centres not stated)	HSD17B inh 32µM (no result: CRE-bla Fsk, HADH2 inhib, A350 autofl, 4-MU autofl)
CCC1(CC)C(=O)NC(=Nc2cccc(C(F)(F)F)c2)NC1=O	none
C[C@H](N)[C@H](O)c1ccc(O)c(O)c1	HSD17B inh inconclusive, HADH2 inhib 0.1µM
CN(C)C1=C(C#N)C(c2ccccc2)=NP(N(C)C)(N(C)C)=N1	none
Cn1nc(-c2ccc(OCC(=O)N3CCN(Cc4ccccc4)CC3)cc2)c2ccccc2c1=O	CRE-bla Fsk 0.016µM
CN(C)CP(=O)(O)CN(C)C=O	A350 autofl inconclusive, 4-MU autofl 3.3e-08M
c1ccc(-c2ccccc2)cc1	none (no result: A350 autofl, 4-MU autofl)
COc1ccccc1N1C(=O)NC(=O)C2(Cc3cc(C)ccc3N(C)C2)C1=O (configuration not stated)	none
COCCn1cc(C(=O)N2CCC3(CC2)OCCO3)c2c3ccccc3n(C)c2c1=O	HSD17B inh 25µM, A350 autofl 7.5e-07M, 4-MU autofl 6.9e-07M
O=S(=O)(c1ccc(Cl)cc1)c1ccc(Cl)cc1	none (no result: A350 autofl, 4-MU autofl)
c1ccc2c(c1)c1cccc3ccc4cccc2c4c31	HSD17B inh 25µM, HADH2 inhib 32µM (no result: A350 autofl, 4-MU autofl)
CCC(=NCCN1CCOCC1)c1c(O)n(-c2ccccc2C)c(=O)[nH]c1=O	HADH2 inhib 3.2µM
N=C(N)c1c(O)n(C2CCCCC2)c(=O)n(C2CCCCC2)c1=O	CRE-bla Fsk inconclusive, A350 autofl 1.3e-08M, 4-MU autofl 1.1e-08M
CCC(=NCCCN1CCOCC1)c1c(O)n(Cc2ccccc2)c(=O)[nH]c1=O	CRE-bla Fsk inconclusive
COc1ccc(CN2CCNCC2)c(OC)c1OC	none
COC1(CS(=O)c2ccccc2)CCN(CCc2c[nH]c3ccc(F)cc23)CC1 (configuration not stated)	none (no result: A350 autofl, 4-MU autofl)
Cn1c(=O)n(CC(=O)N2CCC3(CC2)OCCO3)c(=O)c2ccccc21	HSD17B inh inconclusive, HADH2 inhib 40µM
O=C(CCn1c(=O)oc2ccccc21)N1CCC2(CC1)OCCO2	none
CCC(=O)N1CCN(c2cc3c(cc2F)c(=O)c(C(=O)O)cn3CC)CC1	HSD17B inh 25µM, HADH2 inhib 25µM, A350 autofl 7e-08M, 4-MU autofl 7.5e-08M
CN1CCN(C(=O)COc2ccc(-c3nc4ccccc4s3)cc2)CC1	HSD17B inh 25µM, HADH2 inhib inconclusive, A350 autofl inconclusive, 4-MU autofl inconclusive (no result: AID923)
CC(=O)OC1CC2C(C)(C)C(=O)C=C[C@]2(C)C2CC[C@]3(C)C(=CC(=O)OC3c3ccoc3)[C@]12C (some centres not stated)	none (no result: CRE-bla Fsk, HADH2 inhib, A350 autofl, 4-MU autofl)
COc1ccc(OC)c(C(O)C(C)N)c1 (configuration not stated)	none (no result: CRE-bla Fsk, HADH2 inhib)
CC(C)[C@H](CO)Nc1nc(Nc2cccc(Cl)c2)c2ncn(C(C)C)c2n1	HSD17B inh 32µM, CRE-bla Fsk inconclusive
CNP1(NC)=NC(C(F)(F)F)=NC(C(F)(F)F)=N1	none
Oc1ccccc1-c1ccccc1	HSD17B inh 32µM (no result: A350 autofl, 4-MU autofl)
O/N=C1/C(=C\c2ccccc2)N2CCC1CC2	A350 autofl inconclusive, 4-MU autofl inconclusive
C(#CCN1CCOCC1)COCc1ccccc1	none
